Screen size: about 310,000 compounds; about 14,000 (4.5%) showed an effect of 50% or more. The effect is printed as a negative number. Many of the other results were omitted from the sample, so strong results are more common in it than they were.
molecular target: human ether-à-go-go-related gene (hERG) potassium channel (human, UniProt Q12809); test: primary screen, population patch clamp on CHO cells stably expressing hERG; higher = less effect of the substance
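Further: peak tail current of the secondary pulse compared with the same well before compound.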

Sequence of human ether-à-go-go-related gene (hERG) potassium channel (Q12809 whole entry, looked up): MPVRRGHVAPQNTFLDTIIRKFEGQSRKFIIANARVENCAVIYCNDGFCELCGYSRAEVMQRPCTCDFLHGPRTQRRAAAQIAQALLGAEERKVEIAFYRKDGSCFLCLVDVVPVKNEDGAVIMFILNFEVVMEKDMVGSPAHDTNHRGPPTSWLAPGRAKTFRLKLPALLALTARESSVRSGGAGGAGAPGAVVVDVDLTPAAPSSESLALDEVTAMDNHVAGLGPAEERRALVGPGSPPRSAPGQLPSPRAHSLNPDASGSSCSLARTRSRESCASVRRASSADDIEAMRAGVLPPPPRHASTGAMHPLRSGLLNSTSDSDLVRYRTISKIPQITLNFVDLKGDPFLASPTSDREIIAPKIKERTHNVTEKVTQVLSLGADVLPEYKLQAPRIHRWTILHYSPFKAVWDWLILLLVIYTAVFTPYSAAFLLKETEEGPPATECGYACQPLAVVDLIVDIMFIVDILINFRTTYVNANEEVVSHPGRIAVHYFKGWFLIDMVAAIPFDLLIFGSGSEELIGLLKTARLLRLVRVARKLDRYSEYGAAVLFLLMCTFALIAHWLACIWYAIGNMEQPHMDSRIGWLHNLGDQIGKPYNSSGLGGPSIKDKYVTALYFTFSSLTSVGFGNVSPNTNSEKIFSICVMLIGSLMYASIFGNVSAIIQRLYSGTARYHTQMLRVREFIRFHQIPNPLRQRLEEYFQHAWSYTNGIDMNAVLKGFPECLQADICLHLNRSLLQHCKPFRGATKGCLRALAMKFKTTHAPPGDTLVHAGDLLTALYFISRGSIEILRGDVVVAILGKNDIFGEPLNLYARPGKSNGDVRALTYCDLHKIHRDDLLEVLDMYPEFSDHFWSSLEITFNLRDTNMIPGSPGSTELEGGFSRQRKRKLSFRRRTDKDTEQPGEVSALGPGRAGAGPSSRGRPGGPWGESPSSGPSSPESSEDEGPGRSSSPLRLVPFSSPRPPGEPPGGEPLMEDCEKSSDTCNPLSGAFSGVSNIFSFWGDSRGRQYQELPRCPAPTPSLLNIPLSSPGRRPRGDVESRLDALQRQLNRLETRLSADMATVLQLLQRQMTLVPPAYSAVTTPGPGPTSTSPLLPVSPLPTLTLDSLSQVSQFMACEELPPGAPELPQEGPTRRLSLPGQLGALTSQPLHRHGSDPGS

Compound | hERG current change (%, negative = inhibition) at 10uM [%]
COc1cccc(/C=C2/Sc3ccc(C(=O)NCCCN4CCCC4)cc3NC2=O)c1 | -59.8
Cn1c(SCC(=O)N/N=C/c2ccc(O)c(O)c2)nc2ccccc21 | 4.68
COc1ccc(C2=NCC(CSc3nccc(=O)[nH]3)S2)cc1 (stereo not drawn) | 1.52
CN(C)CCNc1oc(-c2ccccc2Cl)nc1S(=O)(=O)c1ccccc1 | -35.7
NC(=O)[C@H]1CC2(CC(c3cccc(NC(=O)COc4ccc(Cl)cc4)c3)=NO2)CN1C(=O)c1ccc(Cl)cc1 (stereo partly drawn) | -9.96
CC(C)C(NS(=O)(=O)c1cccs1)C(=O)NCc1ccc2c(c1)OCO2 (stereo not drawn) | -12
CC(=O)Nc1ccc(/C=C(\C#N)C(=O)NC2CCCCC2)cc1 | 11.2
O=C(c1cc2c(=O)n3ccccc3nc2s1)N1CCN(Cc2ccccc2)CC1 | -27.7
COc1ccc(CN2CCN(c3ccccn3)CC2)c(OC)c1C.O=C([O-])C(=O)[O-] | -55.8
CCCCC/C=C/C1=CC(=O)C[C@H](c2ccc(Cl)cc2)C1 | -47.4
CC(=O)N(CCCN1CCOCC1)Cc1ccncc1.Cl | 16.4
CC(=O)Nc1cccc(NC(C)=O)n1 | 19.6
COCCNc1c([N+](=O)[O-])c(=O)n(-c2ccccc2)c2ccccc12 | -25.2
Cc1cccc(C)c1OCCNC(=O)OCc1ccccc1 | -6.74
Cc1cccc(OCC(O)Cn2c(N3CCCCC3)nc3c2c(=O)n(C)c(=O)n3C)c1 (stereo not drawn) | -13.7
CCn1c(SCC(=O)Nc2ccccc2C(=O)OC)nnc1-c1cccc(C)c1 | -36.2
CCN(CC)S(=O)(=O)c1cc(NC(=O)c2cc([N+](=O)[O-])ccc2N2CCOCC2)ccc1C | -20.5
COc1ccc(CNC(=O)c2ccc3c(=O)n(CCCN4CCCC4=O)c(=S)[nH]c3c2)cc1 | 19
COc1ccc2occ(C(=O)c3ccc(N)cc3)c2c1 | 2.02
CC1CN(c2ncnc3c2c(-c2ccccc2)cn3-c2ccc(F)cc2)CC(C)O1 (stereo not drawn) | 12

Compound | hERG current change (%, negative = inhibition) at 10uM [%]
CC1=C(C(=O)Nc2ccc(F)cc2)C(c2ccc(C)o2)C2=C(CC(C)(C)CC2=O)N1 (stereo not drawn) | -7.85
O=C(COC(=O)c1cccnc1)c1ccc(Cl)cc1 | 4.51
COc1ccc(N2CCN(c3nc(NCCc4ccc(OC)c(OC)c4)nc(OC)n3)CC2)cc1 | -78.3
O=C(CSc1nnc2scc(-c3ccc(Cl)cc3)n12)NCc1ccco1 | -15.9
CCn1c(=O)c(C(=O)CN(C)Cc2ccc(F)cc2)c(N)n(Cc2ccccc2)c1=O | -71
COc1ccc(N2CCN(C(=O)c3cn(Cc4ccccc4)nc3-c3cccnc3)CC2)cc1 | -33.3
COC(=O)Cn1c(CN2CCOCC2)nc2c1c(=O)[nH]c(=O)n2C | 3.43
FC(F)(F)C1=CC(c2ccc(Cl)cc2)=NCCN1 | -16.1
Cc1cc(Br)ccc1NC(=O)CN(C)C(=O)C1CCN(C(=O)c2ccc(F)cc2)CC1 | -65.1
NC(=O)CN(C/C=C/c1ccccc1)C/C=C/c1ccccc1 | 20.6
O=[N+]([O-])c1cc2c(c(CSc3nnc4ccccn34)c1)OCOC2 | -12.4
CN1CCCN(C(=O)c2ccc(Cl)s2)CC1 | -93.3
Clc1ccccc1/C=C/c1nc(-c2cccnc2)no1 | 6.16
Cc1occc1-c1nnc(SCC(=O)N2CCN(c3ccc(F)cc3)CC2)n1C | -58.5
O=S(=O)(c1cccs1)N1CCN(c2ccc(F)cc2)CC1 | -43.1
Cc1nc2cc(C(=O)OCC(=O)Nc3cccc(Cl)c3)ccc2n1-c1ccccc1 | -13.6
O=C1c2ccccc2C(=O)C1c1ccccn1 | 6.76
CN(C1=NS(=O)(=O)c2ccccc21)c1ccc(OC(=O)c2ccncc2)cc1 | -9.07
O=[N+]([O-])c1nn(-c2ccccc2)[n+]([O-])c1N1CCN(c2ccccc2)CC1 | -0.32
CC(C)N(Cc1nc(-c2ccccc2)no1)C(=O)c1ccc(Br)o1 | -18.8

Compound | hERG current change (%, negative = inhibition) at 10uM [%]
CC(C)CCc1noc(CN2CCC(C(=O)N3CCOCC3)CC2)n1 | -6.13
O=C(CCS(=O)(=O)Cc1ccccc1)N1CCN(c2ccc([N+](=O)[O-])cc2)CC1 | -81.6
O=C(NCc1cccnc1)c1cccc(-c2cc3ccccc3oc2=O)c1 | -63.9
CCOC(=O)Cc1nnc(NC(=O)COc2ccc(C)cc2)s1 | 5.07
CCN1CCN(c2ccc(S(=O)(=O)N3CCOCC3)cc2NC(=O)CCC(C)C)CC1 | -26.3
CN(C)S(=O)(=O)c1cccc(C(=O)Nc2ccccc2N2CCCCC2)c1 | 5.55
COc1ccccc1N1CCN(CC(O)COCCOc2ccc(Br)cc2)CC1.Cl (stereo not drawn) | -58.8
O=C(Nc1cccc(C(=O)O)c1)/C(=C\c1ccco1)NC(=O)c1ccc(Br)o1 | -28.1
CC(C)(C)NC(=O)c1cnn2c1NC(c1ccc(F)cc1)CC2C(F)(F)F (stereo not drawn) | 2.13
COc1ccc(CN2CCCC(C(=O)N3CCc4ccccc4C3)C2)cc1OC (stereo not drawn) | -62
CC(=O)NS(=O)(=O)c1ccc(NC(=O)c2ccc(NC(=O)c3cccs3)cc2)cc1 | 2.48
Cc1ccc(NC(C)C(=O)N/N=C/c2ccc([N+](=O)[O-])s2)cc1 (stereo not drawn) | 8.3
O=C1Nc2cc(C(=O)NCCCN3CCCC3)ccc2S/C1=C/c1ccccc1F | -69.5
O=[N+]([O-])c1cc(CN2CCC(O)CC2)ccc1Cl | 9.08
CN1CCC(OC(=O)Cc2ccc(Cl)cc2)CC1.Cl | -11
CCCCC(=O)OCC(=O)Nc1ccc(C)c(F)c1 | 14.6
Cc1nc2ccc(S(=O)(=O)NCC(=O)N3CCN(c4ccccc4)CC3)cc2s1 | -1.33
Cc1ccc(N(CC(O)Cn2c3ccccc3c3ccccc32)S(C)(=O)=O)cc1 (stereo not drawn) | 9.82
O=C(N/N=C/c1ccco1)c1ccc(OCc2ccccc2)cc1 | 10.9
COc1ccc(NC(=O)CN(C)C(=O)CSCC(=O)Nc2ccc(C)cc2)cc1 | -0.753

From paper PMC4336329 (PLoS ONE, 2015)
